KDM4E inh = inhibitors of human JMJD2E histone demethylase. JMJD2E catalytic domain, FDH-coupled NADH fluorescence (FDH is formaldehyde dehydrogenase). Potency, µM (top dose mostly 57.1 µM), usual class: inhibitors. hit rate 1.6% among 230,000. AID 2147; note: nearly all actives have a fitted effect of over 50% in size
ALDH1A1 inh = ALDH1A1 (human) enzyme inhibition. P00352. Purified ALDH1A1, NADH fluorescence, propionaldehyde substrate. Potency, µM (top dose mostly 75.3 µM), usual class: inhibitors. hit rate 7.3% among 220,000
HPGD block = HPGD (human) dehydrogenase inhibition; P15428; hit rate 4.3% among 150,000; Potency, µM, actives largely listed as inhibitors; AID 894; purified HPGD, NADH fluorescence kinetic, PGE2 substrate
Target sequence (P15428 whole entry, looked up): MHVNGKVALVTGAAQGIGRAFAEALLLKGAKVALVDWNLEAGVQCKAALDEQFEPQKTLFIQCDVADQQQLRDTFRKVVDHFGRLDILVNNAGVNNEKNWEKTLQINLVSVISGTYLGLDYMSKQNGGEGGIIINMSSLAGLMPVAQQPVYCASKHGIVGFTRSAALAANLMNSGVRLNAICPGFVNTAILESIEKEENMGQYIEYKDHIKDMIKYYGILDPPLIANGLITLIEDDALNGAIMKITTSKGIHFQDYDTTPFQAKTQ
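NADH formation kinetics: reaction with 30 uM PGE2 and 1 mM NAD+ (final), 20 nM enzyme, Tris-HCl pH 8 with Tween 20, after 15 min compound preincubation at room temperature. Fluorescence change, last versus first of five reads.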
PNC assembly inh = inhibitors of perinucleolar compartment assembly; PC3M PTB-GFP, PNC prevalence imaging, 16 h; hits give low values; activity change (PNC), negative = inhibition, % at 10 µM; hit rate 3.1% among 140,000;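 active = readout at or below -70, meaning at least 70% loss of cells showing the perinucleolar compartment, a nuclear body marking cancer cells; inconclusive = readout between -30 and a set limit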
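Compounds are pinned in duplicate onto adhered PC3M cells stably expressing GFP-tagged PTB and incubated 16 h at 37 C. Cells are then fixed, nuclei stained with Hoechst, and PNC-positive cells counted.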
A number is an active result; i = inactive; ? = inconclusive; nt = not tested or not shown; [ ] = remark or other dose. Rows were chosen to be rich in hits. Some 11% of all compounds tested hit in one or more screens of this group. Unless noted, calls come from the whole dose curve; as a rule, active = well fitted inhibition curve with a large enough effect (not every such curve was filed as active); inconclusive = small, poorly fitted or top-dose-only effect, or another doubt; inactive = no such curve, though single readings can be large or run the other way.

SMILES	KDM4E inh	ALDH1A1 inh	HPGD block	PNC assembly inh
O=C1CS/C(=N/N=C/c2ccccc2)N1Cc1ccco1	i	11µM	nt	nt
Cc1ccc(NC(=O)CCSc2nnnn2-c2ccc3c(c2)OCO3)cc1C	i	13µM	i	i
O=C(c1cn(-c2ccccc2)nc1-c1ccc(F)cc1)N1CCOCC1	i	?	i	i
CN(C)CCC(=O)[C@@]1(O)CC[C@H]2[C@H]3CC=C4C[C@@H](O)CC[C@]4(C)[C@H]3CC[C@]21C	nt	0.32µM	i	nt
O=C(N/N=C/c1cccc(Cl)c1)C(c1ccncc1)N1CCOCC1 (stereo unspecified)	i	nt	nt	nt
N#CC1=C(N)NC(SCc2ccc(Br)cc2)=C(C#N)C12CCCCC2	i	?	i	i
Cc1ccc(N2C(=O)C3ON(c4ccccc4)C(c4ccncc4)C3C2=O)cc1 (stereo unspecified)	i	2.5µM	i	i
CC(NC(=O)c1ccc(N)cc1)c1ccccc1 (stereo unspecified)	i	i	nt	nt
CCn1cc(C(=O)NCc2ccccc2OC)c(=O)c2cc(S(=O)(=O)N(C)C)ccc21	i	3.2µM	i	i
O=C(Nc1ccc2c(c1)OCO2)[C@@H]1[C@@H]2C(=O)N(C3CCCCC3)C(=O)[C@@H]2C2c3ccccc3C=CN21 (stereo partly specified)	?	11µM	i	i
COc1ccc(C(=O)c2ccc(Cl)cc2Cl)cc1	i	i	i	i
COc1ccc(NC(=O)CSc2nc3[nH]ncc3c(=O)n2-c2ccccc2C)cc1OC	i	28µM	i	?
CCC(=O)Nc1ccc2c(c1)OCCO2	i	i	i	i
COc1cc(CNC23CC4CC(CC(C4)C2)C3)ccc1OCc1ccccc1	i	i	nt	nt
O=C(NNc1ncnc2ccccc12)c1cccc(Cl)c1	i	nt	nt	nt
Cc1c(Cc2ccccc2)sc(NC(=O)c2ccco2)c1C(N)=O	?	?	?	-111.1
COCCn1c(SCC(=O)Nc2ccccc2OC)nc2c(oc3ccccc32)c1=O	i	?	nt	nt
CCOC(=O)c1c(C)oc2c1c(C(c1cccnc1)N1CCN(C)CC1)c(O)c1ccccc12 (stereo unspecified)	i	13µM	i	i
O=C1S/C(=C\c2ccc(O)c([N+](=O)[O-])c2)C(=O)N1c1ccccc1Cl	i	0.45µM	nt	nt
COc1ccc(/C=N/NC(=O)c2cccc(COCC(F)(F)C(F)F)c2)cc1	i	i	i	i
O=C(O)CC(NC(=O)C1c2ccccc2Oc2ccccc21)c1ccc(Cl)cc1 (stereo unspecified)	i	i	i	i
S=c1[nH]nc(-c2cccnc2)n1Cc1ccccc1	?	14.1µM	i	i
CC(=O)NCc1nnc2c3ccccc3c(-c3ccccc3)nn12	?	i	nt	nt
CN1C(=O)C(O)(CC(=O)/C=C\c2ccc3c(c2)OCO3)c2ccccc21 (stereo unspecified)	i	i	nt	nt
O=C(CSc1nnc(CNC(=O)c2ccccc2F)o1)Nc1ccc2c(c1)OCO2	i	?	nt	nt
SMILES	KDM4E inh	ALDH1A1 inh	HPGD block	PNC assembly inh
Cc1ccc(CSCCNC(=O)c2ccc(Cl)c(S(=O)(=O)N3CCOCC3)c2)cc1	i	?	i	i
COc1ccc(-c2ccc(Nc3ccc(C(=O)N4CCOCC4)cc3)nn2)cc1OC	i	i	18µM	i
COc1ccc(NC(=O)CSc2nnnn2C)c([N+](=O)[O-])c1	i	28µM	nt	nt
COc1ccc(C(C)(C)C)cc1S(=O)(=O)n1ccnc1C	i	i	nt	nt
CCN=c1scc(-c2ccco2)n1/N=C/c1ccc(O)cc1	i	20µM	?	?
CC(C)(C)OC(=O)N1CCC(CNC(=O)c2ccc(F)cc2)CC1	i	nt	nt	nt
COc1ccc(-n2nnnc2-c2cccc(OC)c2)cc1	i	i	i	-83
COc1cccc(C(=O)N2CCN(C(=O)c3cccs3)CC2)c1OC	i	22µM	i	i
CCOC(=O)NC(NC(=O)OCC)C(=O)c1ccccc1	i	i	i	?
O=C1c2ccccc2C(=O)N1OCc1ccc(Cl)cc1	i	i	i	i

Screening data deposited in PubChem by National Center for Advancing Translational Sciences (NCATS).
